40 compounds from PubChem BioAssay AID1559 (National Center for Advancing Translational Sciences (NCATS), 2009) can be followed below.

Results filed as inconclusive are left out. Entries that show only a call come without a potency. The source made the active and inactive calls. Calls follow the shape of the dose curve; as a rule, active = well fitted curve in the direction sought with a large enough effect; inconclusive = small, poorly fitted or top-dose-only effect, or another doubt; inactive = no such curve, though single readings can be large or run the other way.

Chain of Microtubule-associated protein tau (Homo sapiens) (P10636 561-689 P618L limits assumed): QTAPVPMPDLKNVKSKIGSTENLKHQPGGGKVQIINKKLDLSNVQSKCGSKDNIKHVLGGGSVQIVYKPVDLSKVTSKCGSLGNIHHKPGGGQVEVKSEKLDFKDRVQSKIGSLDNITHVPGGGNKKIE

The target in the test is Microtubule-associated protein tau (Homo sapiens) (UniProt P10636). The test is described as follows: Confirmation Concentration-Response Assay for Inhibitors of Tau Fibril Formation, Fluorescence Polarization. The note with it: recombinant tau K18 P301L (four-repeat tau fragment) heparin fibrillization, Alexa594 FP; series mostly up to 57.1 µM. An excerpt:
NIH Molecular Libraries Probe Production Network [MLPCN] NIH Chemical Genomics Center [NCGC] MLPCN Grant: X01 MH083262-01 Assay Provider: Carlo Ballatore, University of Pennsylvania NCGC Assay Overview: The microtubule-associated protein tau is an abundant protein in the axons of neurons that stabilizes microtubules. With its ability to modulate microtubule dynamics, tau contributes directly or indirectly, to key structural and regulatory cellular functions. Particularly important is the influence tau exerts on axonal transport, which allows signaling molecules, trophic factors and other essential cellular constituents to travel along the axons. Under pathological conditions, tau becomes sequestered into insoluble aggregates called neurofibrillary tangles. This phenomenon is believed to have pathological consequences by promoting axonal transport deficits that ultimately lead to synaptic dysfunction and neuronal loss. To identify inhibitors of tau aggregation, a heparin-induced tau fibril formation assay was used that employed a recombinantly expressed fragment of tau, K18 (Q242-E372), bearing a P301L mutation (Gustke et al. 1994; Hong et al. 1998). […] Gustke, N., B. Trinczek, et al. (1994). "Domains of tau protein and interactions with microtubules." Biochemistry 33(32): 9511-22. Hong, M., V. Zhukareva, et al. (1998). "Mutation-specific functional impairments in distinct tau isoforms of hereditary FTDP-17." Science 282(5395): 1914-7. Li, W. and V. M. Lee (2006). "Characterization of two VQIXXK motifs for tau fibrillization in vitro." Biochemistry 45(51): 15692-701. von Bergen, M., S. Barghorn, et al. (2001). "Mutations of tau protein in frontotemporal dementia promote aggregation of paired helical filaments by enhancing local beta-structure." J Biol Chem 276(51): 48165-74.
For screening, 2 uL/well human K18 P301L (15 uM unlabeled and 0.24 uM Alexa 594-labeled tau final concentrations) in reagent buffer (100 mM sodium acetate pH 7) was dispensed into black solid 1536-well plates (Grenier) using a solenoid-based dispenser. Following transfer of 23 nL compound or DMSO vehicle by a pin tool, 2 uL/well heparin (20 uM final concentration) in reagent buffer was added and the plate centrifuged 15 s at 1000 RPM. Plates were incubated 6 hr at 37 C and then 1 uL/well ThT (30 uM final concentration) was added. After a 1 hr ambient incubation, the plates were read by an Envision (Perkin Elmer) to monitor Alexa 594 FP (555 nm excitation and 632 nm emission). Keywords: NIH Roadmap, MLPCN, MLI, MLSMR, NCGC, qHTS, tau, tauopathies, Alzheimer's disease, fibril, neurodegeneration, aggregation
For `O=S(=O)(c1ccc(NC(=S)N/N=C/c2ccc(N3CCOCC3)cc2)cc1)N1CCOCC1`, the Potency result was “inactive”.
With `COC(=O)c1c(N)sc2c1C(C(=O)OC)CC2` (stereo not given), the Potency entry was “inactive”.
As for `Cn1cc(Cl)c(C(=O)Nc2cccc(Cl)c2Cl)n1`, the Potency entry was “inactive”.
Regarding `Cc1cc2c(N)cccc2nn1`, the Potency is 39.8 µM (active).
Turning to `CCOC(=O)c1nn(-c2ccccc2)c(=O)c(C#N)c1C`, the Potency entry was “inactive”.
For the compound `Cc1ccc(SCc2cc(=O)n(C)[nH]2)cc1`, the Potency entry is “inactive”.
Under `Cn1[nH]c(CSc2ccc(Cl)cc2)cc1=O` stands “inactive”.
Take `COc1ccc2c(c1)c(CC(=O)Nc1ccc(C(C)=O)cc1)c(C)n2C(=O)c1ccc(Cl)cc1`: the Potency result is “inactive”.
For `CCOC(=O)c1nn(-c2ccc(OC)cc2)c(=O)c2c(NC(=O)Cc3ccccc3)scc12`, the Potency result was “inactive”.
With `COc1ccc(CNC(=O)Cn2nc(C)n3cccc3c2=O)cc1`, the Potency entry was “inactive”.
`Cc1ccc(NC(=O)N2CCN(c3ccccn3)CC2)cc1`: the Potency result was “inactive”.
Regarding `COc1ccc2oc(-c3ccc(NC(=O)c4ccc(N5CCOCC5)c([N+](=O)[O-])c4)cc3)nc2c1`, the Potency result was “inactive”.
Under `CCOC(=O)c1nn(-c2ccccc2)c(=O)c2c(NC(=O)c3ccccc3)scc12` stands “inactive”; under `COc1ccc(OC)c(NC(=O)c2c(NCc3cccs3)sc3c2CCCC3)c1`, “inactive”; under `O=C(CSc1nc2scc(-c3ccco3)c2c(=O)n1-c1ccccc1)N1CCOCC1`, “inactive”.
With `CCOC(=O)N1CCN(C(=O)CN2C(=O)/C(=C\c3cccc(OC)c3)SC2=S)CC1`, the Potency entry is “inactive”.
For the compound `Nc1ccc(-c2ccc3ccccc3n2)cc1`, the Potency entry is “inactive”.
On to `O=C(Nc1nnc(S(=O)(=O)Nc2ccccc2)s1)C1CCCCC1`, for which the Potency entry was “inactive”.
Under `O=C(NCc1cccnc1)C1CCN(S(=O)(=O)c2cccs2)CC1` stands “inactive”; under `Cc1ccc(N(C)S(=O)(=O)c2nnc(NC(=O)C3CCCCC3)s2)cc1`, “inactive”; under `CCOC(=O)c1nn(-c2ccccc2F)c(=O)c2c(N)scc12`, “inactive”.
Turning to `COc1cccc(/C=C2/SC(=S)N(CC(=O)Nc3nnc(C)s3)C2=O)c1`, the Potency entry was “inactive”.
With `O=C(Cc1ccccc1)Nc1sc2c(c1C(=O)Nc1ccc(Br)cc1)CCCC2`, the Potency result was “inactive”.
As for `Cn1sc(NC(=O)c2ccccc2)nc1=O`, the Potency result was “inactive”.
Under `CN1CCc2sc(NC(=O)Cc3ccccc3)c(C(=O)Nc3ccc(Cl)cc3)c2C1` stands “inactive”; under `COC(=O)c1c(NC(=O)C(C)(C)C)sc2c1C(C(=O)OC)CC2` (stereo not given), “inactive”; under `CCOC(=O)c1nn(-c2ccc(C)c(C)c2)c(=O)c2c(N)scc12`, “inactive”.
For `COc1c(Cl)cccc1NC(=O)c1c(NC(=O)Cc2ccccc2)sc2c1CCCC2`, the Potency entry is “inactive”.
With `O=C(Cc1ccccc1)Nc1sc2c(c1C(=O)Nc1ccc(Cl)cc1)CCOC2`, the Potency result was “inactive”.
For the compound `O=C(O)CN1C(=O)/C(=C/c2ccc(-c3cccc(Cl)c3)o2)SC1=S`, the Potency result was “inactive”.
Turning to `O=C(Nc1ccccc1)Nc1ccccc1`, the Potency entry is “inactive”.
As for `CCN(c1ccccc1)S(=O)(=O)c1nnc(NC(=O)C(C)(C)C)s1`, the Potency result is “inactive”.
Regarding `COC(=O)CSc1nc2ccc(NC(=O)CSc3nnnn3Cc3ccccc3)cc2s1`, the Potency entry is “inactive”.
Consider `CC(=O)Nc1sc(C)c2cnn(-c3ccccc3)c(=O)c12`, for which the Potency result is “inactive”.
As to `COc1ccc(NC(=O)C2CCN(S(=O)(=O)c3c(C)noc3/C=C/c3cccs3)CC2)cc1Cl`, the Potency result is “inactive”.
Regarding `CCOC(=O)c1ccc(-n2nc(C(=O)OCC)c3csc(N)c3c2=O)cc1`, the Potency result was “inactive”.
Under `Cc1sc(N)c2c(=O)n(-c3ccccc3)ncc12` stands “inactive”.
For the compound `CCOC(=O)c1nn(-c2ccccc2)c(=O)c2c(N)sc(C)c12`, the Potency entry is “inactive”.
Under `CC(C)c1ccc(NS(=O)(=O)c2ccc3[nH]cc(C(=O)NCCc4ccccc4)c(=O)c3c2)cc1` stands “inactive”; under `COc1ncc(-c2ccccc2)cc1N`, “inactive”.
